{"source": "PubChem BioAssay (NCATS)", "key": {"[1]": {"experiment": "Viability qHTS for spleen associated tyrosine kinase inhibitor (SYKi) drug resistant MV4-11 cells (AID 1963824); note: nearly all actives have a fitted effect of over 35% in size", "outline": "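SYK-inhibitor-resistant MV4-11 AML cells were seeded at 500 per well onto compound and cultured 72 hours (37 °C, 5% CO2). CellTiter-Glo was then added, and after 10 min at room temperature, luminescence gave viability.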"}, "[2]": {"experiment": "Quantitative highthroughput screen to assess conditional lethalithy of SEM cells grown in Human Plasma-Like Medium with dialyzed fetal bovine serum (HPLM+ds) (AID 1963882); note: nearly all actives have a fitted effect of over 35% in size; for Viability: series mostly up to about 46 µM", "outline": "(§1)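 Each medium arm—HPLM with 10% dialyzed FBS, or RPMI1640 with 5 mM glucose and 10% untreated or dialyzed FBS—was screened against an 11-point, 3-fold compound titration for 48 h at 37 °C, with CellTiter-Glo luminescence as endpoint.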"}, "[3]": {"experiment": "Quantitative highthroughput screen to assess conditional lethalithy of SEM cells grown in RPMI1640 with unreated serum (RPMI+s) (AID 1963883)", "outline": "as §1"}, "[4]": {"experiment": "Quantitative highthroughput screen to assess conditional lethalithy of SEM cells grown in RPMI1640 with dialyzed fetal bovine serum (RPMI+ds) (AID 1963884)", "outline": "as §1"}, "[5]": {"experiment": "Cellular viability qHTS for adrenocortical cancer (ACC) cell line SW-13 (AID 1963989)", "settings": "SW-13 ACC cells viability, CellTiter-Glo, 48 h; activity (max response): active compounds read low", "outline": "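IC50 and maximal-response values come from four-parameter logistic fits of titration data. SW-13 cells in serum-free medium received compounds (up to 46 uM final) for 48 h before CellTiter-Glo luminescence.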"}, "[6]": {"experiment": "Quantitative highthroughput screen to assess conditional lethalithy of P12 Ichikawa cells grown in Human Plasma-Like Medium with dialyzed fetal bovine serum (HPLM+ds) (AID 1963879)", "settings": "Potency: viability", "outline": "as §1"}, "[7]": {"experiment": "Quantitative highthroughput screen to assess conditional lethalithy of P12 Ichikawa cells grown in RPMI1640 with untreated serum (RPMI+s) (AID 1963881)", "settings": "Potency: viability", "outline": "as §1"}, "[8]": {"experiment": "Cellular viability qHTS for adrenocortical cancer (ACC) cell line NCI-H295R (AID 1963990)", "outline": "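Adrenocortical carcinoma cells, suspended at 300 000 cells/mL in serum-free DMEM plus ITS, rested overnight before pin transfer of compound. After two days' incubation, ATP-dependent luminescence was recorded and curve-fitted.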"}, "[9]": {"experiment": "Quantitative highthroughput screen to assess conditional lethalithy of P12 Ichikawa cells grown in RPMI1640 with dialyzed fetal bovine serum (RPMI+ds) (AID 1963880)", "settings": "Potency: P12-Ichikawa viability", "outline": "as §1"}}, "note": "“And” between values parts separate entries of the source, which are not always exact repeats. Equal values may be shown once. Results filed as inconclusive are left out. Values without a mark were called inactive. The source made the active and inactive calls. Calls come from the whole dose curve; as a rule, active = well fitted curve in the direction sought with a large enough effect; inconclusive = small, poorly fitted or top-dose-only effect, or another doubt; inactive = no such curve, though single readings can be large; an effect the other way counts as inactive or inconclusive. Potency is the fitted concentration of half-maximal effect. Throughout, for Viability: nearly all actives have a fitted effect of over 35% in size. Throughout, for activity (max response): % is set by controls: 0 for no effect and ±100 for the full control effect. Throughout, for activity (max response): nearly all actives have a fitted effect of over 65% in size."}
{"smiles": "CS(=O)(=O)N(Cc1ccco1)CC(O)Cn1c2ccccc2c2ccccc21", "note": "(centres undefined)", "values": [{"measurement": "Potency", "setting": "[1]", "result": "16.4 µM (active) and 16.6 µM (active)"}, {"measurement": "Potency", "setting": "[2]", "result": "18.7 µM (active)"}, {"measurement": "Potency", "setting": "[3]", "result": "14.8 µM (active)"}, {"measurement": "Potency", "setting": "[4]", "result": "5.9 µM (active)"}]}
{"smiles": "CC(C)C[C@@H]1NC(=O)[C@@H](C(C)C)NC(=O)[C@@H]2CCCN2C(=O)[C@@H](CC(=O)O)NC(=O)[C@@H](Cc2c[nH]c3ccccc23)NC1=O", "values": [{"measurement": "Potency", "setting": "[1]", "result": "9.34 µM (active)"}, {"measurement": "activity (max response)", "setting": "[5]", "result": -0.875, "unit": "%"}]}
{"smiles": "COc1ccc(C(=O)CC2(O)C(=O)Nc3c(Cl)ccc(Cl)c32)cc1", "note": "(centres undefined)", "values": [{"measurement": "Potency", "setting": "[1]", "result": "3.26 µM (active)"}, {"measurement": "Potency", "setting": "[6]", "result": "4.18 µM (active)"}, {"measurement": "Potency", "setting": "[7]", "result": "4.69 µM (active)"}, {"measurement": "Potency", "setting": "[2]", "result": "4.18 µM (active)"}, {"measurement": "Potency", "setting": "[3]", "result": "3.72 µM (active)"}, {"measurement": "Potency", "setting": "[4]", "result": "4.18 µM (active)"}, {"measurement": "activity (max response)", "setting": "[5]", "result": -14.9, "unit": "%"}]}
{"smiles": "O=C(O)CCCCC(CCSCc1ccccc1)SCc1ccccc1", "note": "(centres undefined)", "values": [{"measurement": "Potency", "setting": "[1]", "result": "13.2 µM (active)"}, {"measurement": "Potency", "setting": "[6]", "result": "14.8 µM (active)"}, {"measurement": "Potency", "setting": "[3]", "result": "inactive"}, {"measurement": "Potency", "setting": "[4]", "result": "inactive"}, {"measurement": "activity (max response)", "setting": "[5]", "result": -7.05, "unit": "%"}]}
{"smiles": "CN(C(=O)c1ccc(F)cc1C(F)(F)F)C1CCN(c2nnc(-c3ccnn3C)c3ccccc23)CC1", "values": [{"measurement": "Potency", "setting": "[1]", "result": "18.4 µM (active)"}, {"measurement": "Potency", "setting": "[2]", "result": "inactive"}, {"measurement": "Potency", "setting": "[3]", "result": "inactive"}, {"measurement": "activity (max response)", "setting": "[5]", "result": -13.3, "unit": "%"}]}
{"smiles": "CN1CCCC(n2nc(Cc3ccc(Cl)cc3)c3ccccc3c2=O)CC1", "note": "(centres undefined)", "values": [{"measurement": "Potency", "setting": "[1]", "result": "26.6 µM (active)"}, {"measurement": "Potency", "setting": "[3]", "result": "inactive"}, {"measurement": "Potency", "setting": "[4]", "result": "inactive"}, {"measurement": "Potency", "setting": "[8]", "result": "18.4 µM (active)"}]}
{"smiles": "Cc1c(C(=O)NN2CCCCC2)nn(-c2ccc(Cl)cc2Cl)c1-c1ccc(Cl)cc1", "values": [{"measurement": "Potency", "setting": "[1]", "result": "23.7 µM (active)"}, {"measurement": "Potency", "setting": "[9]", "result": "3.32 µM (active)"}, {"measurement": "Potency", "setting": "[2]", "result": "inactive"}, {"measurement": "Potency", "setting": "[3]", "result": "inactive"}, {"measurement": "Potency", "setting": "[4]", "result": "inactive"}, {"measurement": "Potency", "setting": "[5]", "result": "28.2 µM (active)"}, {"measurement": "Potency", "setting": "[8]", "result": "20.6 µM (active) and 28.2 µM (active)"}]}
{"smiles": "CCN1CCC(n2cc(CNc3cc(Cl)c4ncc(C#N)c(Nc5ccc(F)c(Cl)c5)c4c3)nn2)CC1", "values": [{"measurement": "Potency", "setting": "[1]", "result": "11.6 µM (active)"}, {"measurement": "Potency", "setting": "[6]", "result": "4.18 µM (active)"}, {"measurement": "Potency", "setting": "[7]", "result": "18.7 µM (active)"}, {"measurement": "Potency", "setting": "[2]", "result": "18.7 µM (active)"}, {"measurement": "Potency", "setting": "[3]", "result": "3.32 µM (active)"}, {"measurement": "Potency", "setting": "[4]", "result": "13.2 µM (active)"}, {"measurement": "Potency", "setting": "[8]", "result": "31.6 µM (active)"}]}
{"smiles": "COc1ccc2c(c1)CC[C@@H](CN(C)CC(=O)O)[C@H]2c1ccccc1", "values": [{"measurement": "Potency", "setting": "[1]", "result": "inactive"}, {"measurement": "Potency", "setting": "[6]", "result": "2.64 µM (active)"}, {"measurement": "Potency", "setting": "[7]", "result": "2.64 µM (active)"}, {"measurement": "Potency", "setting": "[2]", "result": "2.35 µM (active)"}, {"measurement": "Potency", "setting": "[3]", "result": "2.64 µM (active)"}, {"measurement": "activity (max response)", "setting": "[5]", "result": 12.6, "unit": "%"}, {"measurement": "Potency", "setting": "[8]", "result": "inactive"}]}
{"smiles": "Cc1cc(Nc2cc(NC(=O)c3c(Cl)cccc3Cl)ccn2)nc(N)n1", "values": [{"measurement": "Potency", "setting": "[1]", "result": "0.164 µM (active)"}, {"measurement": "Potency", "setting": "[9]", "result": "1.18 µM (active)"}, {"measurement": "Potency", "setting": "[4]", "result": "1.05 µM (active)"}, {"measurement": "Potency", "setting": "[8]", "result": "7.08 µM (active)"}]}
{"smiles": "Cn1cncc1[C@@](N)(c1ccc(Cl)cc1)c1ccc2c(c1)c(-c1cccc(Cl)c1)cc(=O)n2C", "values": [{"measurement": "Potency", "setting": "[1]", "result": "2.35 µM (active)"}, {"measurement": "Potency", "setting": "[4]", "result": "3.72 µM (active)"}, {"measurement": "activity (max response)", "setting": "[5]", "result": -19.2, "unit": "%"}, {"measurement": "Potency", "setting": "[8]", "result": "inactive"}]}
{"smiles": "CO[C@@H]1[C@H](N(C)C(=O)c2ccccc2)C[C@H]2O[C@]1(C)n1c3ccccc3c3c4c(c5c6ccccc6n2c5c31)C(=O)NC4", "values": [{"measurement": "Potency", "setting": "[1]", "result": "51.7 nM (active) and 59 nM (active)"}, {"measurement": "Potency", "setting": "[6]", "result": "2.64 µM (active)"}, {"measurement": "Potency", "setting": "[2]", "result": "0.662 µM (active)"}, {"measurement": "Potency", "setting": "[3]", "result": "0.743 µM (active)"}, {"measurement": "Potency", "setting": "[4]", "result": "0.743 µM (active)"}]}
{"smiles": "CO[C@H]1/C=C/O[C@@]2(C)Oc3c(C)c(O)c4c(O)c(c5c(nc6cc(C)ccn65)c4c3C2=O)NC(=O)/C(C)=C\\C=C\\[C@H](C)[C@H](O)[C@@H](C)[C@@H](O)[C@@H](C)[C@H](OC(C)=O)[C@@H]1C", "values": [{"measurement": "Potency", "setting": "[1]", "result": "14.8 µM (active)"}, {"measurement": "Potency", "setting": "[5]", "result": "25.1 µM (active)"}]}
{"smiles": "CCCCCCCCCCCC(CC1OC(=O)C1CCCCCC)OC(=O)C(CC(C)C)NC=O", "note": "(centres undefined)", "values": [{"measurement": "Potency", "setting": "[1]", "result": "3.72 µM (active)"}, {"measurement": "Potency", "setting": "[9]", "result": "23.5 µM (active)"}, {"measurement": "Potency", "setting": "[7]", "result": "20.9 µM (active)"}, {"measurement": "Potency", "setting": "[3]", "result": "5.9 µM (active)"}, {"measurement": "Potency", "setting": "[4]", "result": "11.8 µM (active)"}]}
{"smiles": "OC[C@H]1OC(O)C[C@@H](O)[C@H]1O", "note": "(some centres undefined)", "values": [{"measurement": "Potency", "setting": "[1]", "result": "inactive"}, {"measurement": "Potency", "setting": "[6]", "result": "inactive"}, {"measurement": "Potency", "setting": "[9]", "result": "inactive"}, {"measurement": "Potency", "setting": "[2]", "result": "inactive"}, {"measurement": "Potency", "setting": "[3]", "result": "inactive"}, {"measurement": "Potency", "setting": "[4]", "result": "inactive"}, {"measurement": "activity (max response)", "setting": "[5]", "result": 7.09, "unit": "%"}, {"measurement": "Potency", "setting": "[8]", "result": "inactive"}]}
{"smiles": "O=C(CCCN1CCN(c2ccc(F)cc2)CC1)NC1c2ccccc2CSc2ccccc21", "note": "(centres undefined)", "values": [{"measurement": "Potency", "setting": "[1]", "result": "14.6 µM (active)"}, {"measurement": "Potency", "setting": "[2]", "result": "inactive"}, {"measurement": "activity (max response)", "setting": "[5]", "result": -20.8, "unit": "%"}]}
{"smiles": "C[C@@]1(C(=O)Nc2ccc(F)nc2)CCCN1c1nc(Nc2cc(C3CC3)[nH]n2)c2cccn2n1", "values": [{"measurement": "Potency", "setting": "[1]", "result": "1.84 µM (active)"}, {"measurement": "Potency", "setting": "[6]", "result": "2.96 µM (active)"}, {"measurement": "Potency", "setting": "[7]", "result": "2.96 µM (active)"}, {"measurement": "Potency", "setting": "[2]", "result": "4.18 µM (active)"}, {"measurement": "Potency", "setting": "[4]", "result": "3.32 µM (active)"}, {"measurement": "Potency", "setting": "[8]", "result": "0.199 µM (active)"}]}
{"smiles": "NC(=NCc1ccccc1)NC(=O)c1nc(Cl)c(N)nc1N", "values": [{"measurement": "Potency", "setting": "[1]", "result": "5.25 µM (active)"}, {"measurement": "Potency", "setting": "[2]", "result": "inactive"}, {"measurement": "Potency", "setting": "[4]", "result": "14.8 µM (active)"}]}
{"smiles": "C[N+](C)([O-])CCNc1ccc(NCC[N+](C)(C)[O-])c2c1C(=O)c1c(O)ccc(O)c1C2=O", "values": [{"measurement": "Potency", "setting": "[1]", "result": "0.934 µM (active)"}, {"measurement": "Potency", "setting": "[6]", "result": "1.66 µM (active)"}, {"measurement": "Potency", "setting": "[7]", "result": "0.743 µM (active)"}, {"measurement": "Potency", "setting": "[2]", "result": "1.18 µM (active)"}, {"measurement": "Potency", "setting": "[3]", "result": "0.296 µM (active)"}, {"measurement": "Potency", "setting": "[4]", "result": "0.743 µM (active)"}, {"measurement": "Potency", "setting": "[8]", "result": "inactive"}]}
